Test results from PubChem BioAssay (NCATS).
Inconclusive results are not listed. A call without a number means that no potency is given here. Calls of active or inactive are those of the source. The call rests on the fitted dose curve; in most records, active means well fitted curve in the direction sought with a large enough effect; inconclusive means small, poorly fitted or top-dose-only effect, or another doubt; inactive means no such curve, though single readings can be large; an effect the other way counts as inactive or inconclusive. Residues, ends and D or L forms follow the SMILES beside them. *: point of attachment. Cbz = O=C(OCc1ccccc1)*

Assays:
[1] = qHTS to identify inhibitors of the type 1 interferon - major histocompatibility complex class I in skeletal muscle: primary screen against the NCATS LOPAC collection (AID 1347405); details: iHSKM muscle cells, IFN-b-induced MHC-I HiBiT luminescence, 24 h; series mostly up to 45.9 µM;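 further: lytic HiBiT luminescence reporting HLA-B protein level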; further: potency means the concentration at half of the fitted maximal effect
In short: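 Cells: C25cl48 human myoblasts, HiBiT-tagged HLA-B*08:01, stimulated with IFN-beta 4.0 ng/ml. Compounds are titrated 1:4.3 over 7 points from 46 uM final and incubated 24 hrs; endogenous MHC class I is quantified by HiBiT lytic luminescence.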

[2] = qHTS for inhibitors of adenylyl cyclases using a fission yeast platform: a pilot screen against the NCATS LOPAC library (AID 1347410); details: S. pombe CHP2027, fbp1-GFP fluorescence, 18 h, yeast expressing mammalian AC9 and human GNAS; series mostly up to 57.5 µM
In short: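 S. pombe CHP2027 (AC9-GNAS-PDE4D2) carrying PKA-repressed fbp1-GFP, incubated 18 h at 30C in EMM with LOPAC compounds at up to 57 uM. GFP gain-of-signal read by laser scanning cytometry; DMSO negative control.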

[3] = Validation qHTS assay for inhibitors of Activation Induced Cytidine Deaminase (AID): UDG Counterscreen signal (AID 1347427); details: biochemical UDG counterscreen, fluorescence signal; series mostly up to 115 µM
In short: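 Counterscreen read of UDG activity (2 U/mL, 4/3x) in the FRET deamination format with AID (1 uM, 4/3x), DJC20/DJC23 substrates (250 nM, 4x), 4 h at room temperature. NaOH stop, fluorescence at 560 ex/665 em.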

[4] = target: Single-stranded DNA cytosine deaminase (Homo sapiens) (UniProt Q9GZX7); assay: Validation qHTS assay for inhibitors of Activation Induced Cytidine Deaminase (AID): AID signal (AID 1347429); details: Recombinant AID, FRET ssDNA deamination with UDG, fluorescence; series mostly up to 115 µM
Sequence of Single-stranded DNA cytosine deaminase (Homo sapiens) (Q9GZX7 whole entry, looked up): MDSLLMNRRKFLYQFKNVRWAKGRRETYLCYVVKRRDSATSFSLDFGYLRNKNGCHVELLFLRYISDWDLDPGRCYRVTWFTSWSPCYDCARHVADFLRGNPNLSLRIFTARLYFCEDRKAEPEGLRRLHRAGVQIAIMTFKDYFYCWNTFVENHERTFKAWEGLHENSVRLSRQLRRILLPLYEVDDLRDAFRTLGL
In short: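 In this coupled qHTS, AID deaminates a FRET-labelled ssDNA substrate in the presence of UDG over 4 hr at room temperature. Compounds span up to 114 uM final.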

[5] = Primary qHTS for inhibitors of La Crosse Virus (LACV) - induced cell death in SH-SY5Y cells (AID 1508616); details: SH-SY5Y LACV cytopathicity rescue, ATP luminescence, 6 d; series mostly up to 9.63 µM;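 further: top concentration of the series differs between compounds; higher means more rescue of cells from virus-induced death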
In short: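 Readout was luminescence from ATPLite 1step added after a 6-day LACV infection (0.01 MOI) of SH-SY5Y cells that had received pin-transferred compound 24 hr after seeding.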

Row | Structure (SMILES) | Potency [1] | outcome [2] | Potency [3] | Potency [4] | Potency [5]
1 | N=C(N)c1ccccc1 | inactive | inactive | inactive | inactive | inactive
2 | O=C(O)c1cccnc1C(=O)O | inactive | inactive | inactive | inactive | inactive
3 | COc1cccc(OC)c1OCCNCC1CSc2ccccc2O1 (centres undefined) | inactive | inactive | inactive | inactive | inactive
4 | O=C(c1ccc2c(c1)OCCO2)N1CCCCC1 | inactive | inactive | inactive | inactive | inactive
5 | COc1ccccc1N1CCN(CCN(C(=O)c2ccc(F)cc2)c2ccccn2)CC1 | inactive | inactive | inactive | inactive | inactive
6 | CCCc1c(-c2ccc(O)cc2)nn(-c2ccc(O)cc2)c1-c1ccc(O)cc1 | inactive | inactive | inactive | inactive | inactive
7 | COc1ccccc1N1CCN(CCCNc2c(C)c(=O)n(C)c(=O)n2C)CC1 | inactive | inactive | inactive | inactive | inactive
8 | CSC(=N)N | inactive | inactive | inactive | inactive | inactive
9 | Nc1ncnc2c1ncn2C1CCCO1 (centres undefined) | inactive | inactive | inactive | inactive | inactive
10 | N[C@H](C(=O)O)c1cc(O)cc(O)c1 | inactive | inactive | inactive | inactive | inactive
11 | CCCn1c(=O)c2[nH]c(-c3ccc(S(=O)(=O)O)cc3)nc2n(CCC)c1=O | inactive | inactive | inactive | inactive | inactive
12 | CCCC(=O)NCCc1c2n(c3ccc(OC)cc13)CCCc1ccccc1-2 | inactive | inactive | inactive | inactive | inactive
13 | COc1ccc(C(=O)NCc2cccnc2)cc1C(=O)NCc1cccnc1 | inactive | inactive | inactive | inactive | inactive
14 | COc1cc(CC(=O)O)ccc1O | inactive | inactive | inactive | inactive | inactive
15 | O=C(O)Cc1ccc(O)c(O)c1 | inactive | inactive | inactive | inactive | inactive
16 | CC(C)NCC(O)COc1ccc(CC(N)=O)cc1 (centres undefined) | inactive | inactive | inactive | inactive | inactive
17 | CN1CC(O)C(O)C(O)C1CO (centres undefined) | inactive | inactive | inactive | inactive | inactive

Row | Structure (SMILES) | Potency [1] | outcome [2] | Potency [3] | Potency [4] | Potency [5]
18 | CC(C)[C@H](NC(=O)OCc1ccccc1)C(=O)N[C@H](C=O)Cc1ccccc1 (Cbz-Val-Phe-aldehyde) | inactive | inactive | inactive | inactive | inactive
19 | NC1(C(=O)O)CCc2cc(C(=O)O)ccc21 (centres undefined) | inactive | inactive | inactive | inactive | inactive
20 | c1ccc2nc(C3=NCCN3)ccc2c1 | inactive | inactive | inactive | inactive | inactive
21 | C=CCN1CCc2c(cc(O)c(O)c2Cl)C(c2ccccc2)C1 (centres undefined) | inactive | inactive | inactive | inactive | inactive
22 | CC[C@H](NC(=O)c1c(C)c(-c2ccccc2)nc2ccccc12)c1ccccc1 | inactive | inactive | inactive | inactive | inactive
23 | CCOC(=O)C12CC1/C(=N/O)c1ccccc1O2 (centres undefined) | inactive | inactive | inactive | inactive | inactive
24 | Cn1c(=O)[nH]c2ncn(C)c2c1=O | inactive | inactive | inactive | inactive | inactive
25 | COC(=O)C(N)Cc1ccc(Cl)cc1 (centres undefined) | inactive | inactive | inactive | inactive | inactive
26 | Cc1cccc(C2CN(C)CCc3c2cc(O)c(O)c3Cl)c1 (centres undefined) | inactive | inactive | inactive | inactive | inactive
27 | c1ccc2c(c1)CC(N1CCN(c3cccc4c3OCCO4)CC1)C2 | inactive | inactive | inactive | inactive | inactive
28 | COc1ccc2c(c1)CCC1C2CC[C@@]2(C)C1CC[C@@H]2NCCCCCCN1C(=O)C=CC1=O (some centres undefined) | inactive | inactive | inactive | inactive | inactive
29 | Cc1nc(N=Nc2cc(S(=O)(=O)O)c3cc([N+](=O)[O-])cc(S(=O)(=O)O)c3c2)c(COP(=O)(O)O)c(C=O)c1O | 15.8 µM (active) | inactive | inactive | inactive | inactive
30 | O=C(O)C1CCCNC1 (centres undefined) | inactive | inactive | inactive | inactive | inactive
31 | C=CC[C@H](N)C(=O)O | inactive | inactive | inactive | inactive | inactive
32 | CN(CC[C@@H](Oc1ccc(C(F)(F)F)cc1)c1ccccc1)CC(=O)O | inactive | inactive | inactive | inactive | inactive
33 | N[C@H](C(=O)O)[C@H](O)C(=O)O | inactive | inactive | inactive | inactive | inactive
34 | CN(C)CCCc1cc(C(=O)Nc2ccc(-c3ccncc3)cc2)ccc1O | inactive | inactive | inactive | – | inactive
